Source: article PMC8384837, “Expanding the binding specificity for RNA recognition by a PUF domain”
Positions count from the first letter of the chain named.

Legend:
Test in all cases: yeast three-hybrid, YBZ-1, SC-Leu-His + 0.5 mM 3-AT, 4 days
Conditions in all cases: tags: N-Gal4 AD-HA kept; label: inside an RPR1-promoter hybrid RNA with tandem MS2 sites; ssRNA
PUM1 PUF domain R8-PWT = PUM1 PUF domain R8-PWT (Homo sapiens, UniProt Q14671 828-1176, N1122P;Y1123W;Q1126T)
Method in brief: (§1)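 Each repeat of the Pumilio-1 PUF domain was randomized at its three base-contacting residues, and these libraries were co-expressed from a centromeric plasmid with matching RNA elements in strain YBZ-1. After four days on SC-Leu (input) or SC-Leu-His + 0.5 mM 3-AT (selection), the repeat regions were PCR-amplified and Illumina-sequenced. The interaction score compares variant frequency between input and selection as a log change, computed in log2 with a pseudocount of 1 for absent variants.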

PUM1 PUF domain R8-LFK = PUM1 PUF domain R8-LFK (Homo sapiens, UniProt Q14671 828-1176, N1122L;Y1123F;Q1126K)
Method in brief: as §1

PUM1 PUF domain R5-QMW = PUM1 PUF domain R5-QMW (Homo sapiens, UniProt Q14671 828-1176, C1007Q;R1008M;Q1011W)
Method in brief: as §1

PUM1 PUF domain R2-LFS = PUM1 PUF domain R2-LFS (Homo sapiens, UniProt Q14671 828-1176, N899L;Y900F;Q903S)
Method in brief: as §1

PUM1 PUF domain R6-MYV = biological target: T1, PUM1 PUF domain R6-MYV (Homo sapiens, UniProt Q14671 828-1176, N1043M;Q1047V)
T1 sequence: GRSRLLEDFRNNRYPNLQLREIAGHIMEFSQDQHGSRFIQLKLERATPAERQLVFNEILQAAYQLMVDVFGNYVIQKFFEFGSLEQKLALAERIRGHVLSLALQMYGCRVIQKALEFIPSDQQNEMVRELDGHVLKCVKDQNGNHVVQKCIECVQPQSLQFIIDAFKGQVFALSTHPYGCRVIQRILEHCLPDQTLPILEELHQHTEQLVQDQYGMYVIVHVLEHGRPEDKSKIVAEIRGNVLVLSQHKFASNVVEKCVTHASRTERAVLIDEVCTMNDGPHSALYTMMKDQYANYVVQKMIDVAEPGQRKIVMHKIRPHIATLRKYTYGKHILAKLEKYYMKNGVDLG
Method in brief: as §1

PUM1 PUF domain R3-IYR = PUM1 PUF domain R3-IYR (Homo sapiens, UniProt Q14671 828-1176, C935I;R936Y;Q939R)
Method in brief: as §1

PUM1 PUF domain R3-CRL = PUM1 PUF domain R3-CRL (Homo sapiens, UniProt Q14671 828-1176, Q939L)
Method in brief: as §1

PUM1 PUF domain R3-LFI = PUM1 PUF domain R3-LFI (Homo sapiens, UniProt Q14671 828-1176, C935L;R936F;Q939I)
Method in brief: as §1

PUM1 PUF domain R6-YWR = biological target: T2, PUM1 PUF domain R6-YWR (Homo sapiens, UniProt Q14671 828-1176, N1043Y;Y1044W;Q1047R)
T2 sequence: T1 sequence with M216Y, Y217W, V220R
Method in brief: as §1

PUM1 PUF domain R3-TRW = PUM1 PUF domain R3-TRW (Homo sapiens, UniProt Q14671 828-1176, C935T;Q939W)
Method in brief: as §1

PUM1 PUF domain R3-SRT = PUM1 PUF domain R3-SRT (Homo sapiens, UniProt Q14671 828-1176, C935S;Q939T)
Method in brief: as §1

PUM1 PUF domain R4-CMC = PUM1 PUF domain R4-CMC (Homo sapiens, UniProt Q14671 828-1176, N971C;H972M;Q975C)
Method in brief: as §1

PUM1 PUF domain R6-RHS = biological target: T3, PUM1 PUF domain R6-RHS (Homo sapiens, UniProt Q14671 828-1176, N1043R;Y1044H;Q1047S)
T3 sequence: T1 sequence with M216R, Y217H, V220S
Method in brief: as §1

PUM1 PUF domain R1-GKK = PUM1 PUF domain R1-GKK (Homo sapiens, UniProt Q14671 828-1176, S863G;R864K;Q867K)
Method in brief: as §1

PUM1 PUF domain R1-KVI = PUM1 PUF domain R1-KVI (Homo sapiens, UniProt Q14671 828-1176, S863K;R864V;Q867I)
Method in brief: as §1

PUM1 PUF domain R3-IRG = PUM1 PUF domain R3-IRG (Homo sapiens, UniProt Q14671 828-1176, C935I;Q939G)
Method in brief: as §1

PUM1 PUF domain R5-QMW, sequence (Q14671 828-1176 C1007Q/R1008M/Q1011W): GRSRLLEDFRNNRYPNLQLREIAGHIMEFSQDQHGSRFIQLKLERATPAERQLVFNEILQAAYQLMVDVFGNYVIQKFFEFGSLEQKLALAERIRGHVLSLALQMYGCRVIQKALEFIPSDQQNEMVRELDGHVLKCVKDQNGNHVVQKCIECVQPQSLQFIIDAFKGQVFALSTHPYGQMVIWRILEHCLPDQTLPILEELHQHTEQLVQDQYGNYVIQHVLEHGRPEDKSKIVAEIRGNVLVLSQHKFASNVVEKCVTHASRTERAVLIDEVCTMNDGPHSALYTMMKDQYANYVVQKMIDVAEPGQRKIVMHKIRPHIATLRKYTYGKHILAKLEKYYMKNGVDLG

In the case of “GGCUAGAACUAGUGGAUCCCCCGGCGCCCGGCGGCUCGAGCCCGGGUAAGCGUAAAUAGUCUGCAUGCCGCCGGGCGCCAUGCCUGCAGGUCGACUCUAGAAAACAUG”, the binding signal (PUM1 PUF domain R8-PWT) is reported as 3.16 log2 enrichment (interaction score) and the binding signal (PUM1 PUF domain R8-LFK) is reported as 5.27 log2 enrichment (interaction score).
In the case of “GGCUAGAACUAGUGGAUCCCCCGGCGCCCGGCGGCUCGAGCCCGGGUAAGUGUUAAUAGUCUGCAUGCCGCCGGGCGCCAUGCCUGCAGGUCGACUCUAGAAAACAUG”, the binding signal (PUM1 PUF domain R5-QMW) is reported as 0.66 log2 enrichment (interaction score).
“GGCUAGAACUAGUGGAUCCCCCGGCGCCCGGCGGCUCGAGCCCGGGUAAGUGUAAAAAGUCUGCAUGCCGCCGGGCGCCAUGCCUGCAGGUCGACUCUAGAAAACAUG” was tested, and the binding signal (PUM1 PUF domain R2-LFS) was 3.97 log2 enrichment (interaction score).
With “GGCUAGAACUAGUGGAUCCCCCGGCGCCCGGCGGCUCGAGCCCGGGUAAGUGUAAAUAGUCUGCAUGCCGCCGGGCGCCAUGCCUGCAGGUCGACUCUAGAAAACAUG” the binding signal (PUM1 PUF domain R6-MYV) was 2.31 log2 enrichment (interaction score), the binding signal (PUM1 PUF domain R3-IYR) was 4.02 log2 enrichment (interaction score) and the binding signal (PUM1 PUF domain R8-PWT) was 1.25 log2 enrichment (interaction score). The binding signal (PUM1 PUF domain R3-CRL) was 2.25 log2 enrichment (interaction score), the binding signal (PUM1 PUF domain R3-LFI) was 3.78 log2 enrichment (interaction score) and the binding signal (PUM1 PUF domain R6-YWR) was 5.79 log2 enrichment (interaction score). For the same sequence, the binding signal (PUM1 PUF domain R3-TRW) was 4.35 log2 enrichment (interaction score), the binding signal (PUM1 PUF domain R8-LFK) was 4.86 log2 enrichment (interaction score) and the binding signal (PUM1 PUF domain R3-SRT) was 4.56 log2 enrichment (interaction score). For the same sequence, the binding signal (PUM1 PUF domain R4-CMC) was 2.5 log2 enrichment (interaction score) and the binding signal (PUM1 PUF domain R6-RHS) was 2.73 log2 enrichment (interaction score).
With “GGCUAGAACUAGUGGAUCCCCCGGCGCCCGGCGGCUCGAGCCCGGGUAAGUGUAAAUGGUCUGCAUGCCGCCGGGCGCCAUGCCUGCAGGUCGACUCUAGAAAACAUG” the binding signal (PUM1 PUF domain R1-GKK) was 3.39 log2 enrichment (interaction score) and the binding signal (PUM1 PUF domain R1-KVI) was 2.15 log2 enrichment (interaction score).
In the case of “GGCUAGAACUAGUGGAUCCCCCGGCGCCCGGCGGCUCGAGCCCGGGUAAGUGUAAGUAGUCUGCAUGCCGCCGGGCGCCAUGCCUGCAGGUCGACUCUAGAAAACAUG”, the binding signal (PUM1 PUF domain R3-IYR) is reported as 5.62 log2 enrichment (interaction score), the binding signal (PUM1 PUF domain R3-CRL) is reported as 0.83 log2 enrichment (interaction score) and the binding signal (PUM1 PUF domain R3-IRG) is reported as 3.97 log2 enrichment (interaction score). The binding signal (PUM1 PUF domain R3-SRT) was 4.32 log2 enrichment (interaction score).
For “GGCUAGAACUAGUGGAUCCCCCGGCGCCCGGCGGCUCGAGCCCGGGUAAGUGUAAUUAGUCUGCAUGCCGCCGGGCGCCAUGCCUGCAGGUCGACUCUAGAAAACAUG”, the binding signal (PUM1 PUF domain R3-CRL) was 1.88 log2 enrichment (interaction score), the binding signal (PUM1 PUF domain R3-IRG) was 0.44 log2 enrichment (interaction score) and the binding signal (PUM1 PUF domain R3-TRW) was 0.56 log2 enrichment (interaction score). The binding signal (PUM1 PUF domain R3-SRT) was 1.65 log2 enrichment (interaction score).
